Assay [1] is described as follows: qHTS drug screen for cell cycle checkpoint inhibitors in PARPi-resistant BRCA-mutant ovarian cancer cell lines. (AID 1963452; calls by dose curve). The settings on record: PEO1/OlaR viability, CellTiter-Glo luminescence, 96 h, stronger effect = lower value. The procedure, abridged: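 PEO1, PEO4 and PEO1/OlaR ovarian cancer cells, 600 per well, exposed 96 h at 37C to a dilution series. Viability read by CellTiter-Glo luminescence, normalized to DMSO and empty wells; activity summarized as Z-AUC.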
(In general: qHTS replaces the single test concentration by a dilution series.)

Assay [2] can be described thus: qHTS for identification of novel therapeutic agents for treatment of microphthalmiaassociated transcription factor (MiT) renal cell carcinoma (RCC) (AID 1963991). The conditions noted are these: CellTiter-Glo, 48 h, stronger effect = lower value. The procedure, abridged:
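Three TFE3-fusion RCC cell lines (UOK109, UOK124, UOK145), 500 cells/well, were exposed to the 1912-compound MIPE 4.0 library for 48 hours at 37 C. Viability was read by CellTiter-Glo luminescence, normalised to DMSO (100%) and empty wells (0%), with 11-concentration curve fits.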

A further assay deals with 3D7. Kind of assay: qHTS profiling for inhibitors of Plasmodium falciparum proliferation (AID 504749). Also: nearly all actives have a fitted effect of over 60% in size. Also: potency is read from the fitted curve at half-maximal effect.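 As to activity, negative = inhibition: 0% = DMSO vehicle and full inhibition = artemisinin control.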 The settings on record: P. falciparum in erythrocytes, SYBR Green DNA, 72 h; series mostly up to 28.7 µM. The procedure, abridged:
(§1)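 SYBR Green fluorescence of parasite DNA, read after lysis and overnight dark incubation, measured growth over 72 h in erythrocyte culture at 0.3% parasitemia and 2.5% hematocrit. Data normalised to DMSO and 0.29 uM artemisinin, with plate-drift correction.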

In the next assay the test system is 7G8. Described as above. The conditions noted are these: P. falciparum in erythrocytes, SYBR Green DNA, 72 h; series mostly up to 28.7 µM. The procedure, abridged: as §1
Test in assay [3]: as above
The conditions noted are these: P. falciparum in erythrocytes, SYBR Green DNA, 72 h. The procedure, abridged:
as §1

A further assay deals with AA1029. The assay is described as above. The settings on record: P. falciparum in erythrocytes, SYBR Green DNA, 72 h; series mostly up to 28.7 µM. The procedure, abridged:
as §1

The next assay relates to AS120. The assay is described as above. The conditions noted are these: P. falciparum in erythrocytes, SYBR Green DNA, 72 h; series mostly up to 28.7 µM. The procedure, abridged: as §1
Where [4] appears, read: measured here: PEO1 parental Z-AUC.
Setting [5] is: TFE3-RCC UOK109 viability, measured here: UOK109 Z-AUC.
Setting [6] is: TFE3-RCC viability, measured here: UOK124 Z-AUC.
Where [7] appears, read: TFE3-RCC viability, measured here: UOK145 Z-AUC.
The mark [8] stands for this setting: at 28.7 µM (top of the series), parasite line A.
Setting [9] is: at 28.7 µM (top of the series), parasite line B.

Molecules are shown by their SMILES. Results filed as inconclusive are left out. Activity calls are given as the source filed them. Unless noted, calls follow the shape of the dose curve; as a rule, active = well fitted inhibition curve with a large enough effect; inconclusive = small, poorly fitted or top-dose-only effect; inactive = flat fitted curve, though single readings scatter.

As to `Cc1ccc(C(=O)Nc2ccc(S(=O)(=O)O)c3cc(S(=O)(=O)O)cc(S(=O)(=O)O)c23)cc1NC(=O)c1cccc(NC(=O)Nc2cccc(C(=O)Nc3cc(C(=O)Nc4ccc(S(=O)(=O)O)c5cc(S(=O)(=O)O)cc(S(=O)(=O)O)c45)ccc3C)c2)c1`, the results for the Z-AUC in assay [1], in assay [1] (setting [4]) and in assay [1] (measured here: PEO4 Z-AUC) were 0.147 (inactive), 0.903 and 0.677, respectively. Besides, the z-score in assay [2] (setting [5]) was 0.0489; in assay [2] (setting [6]), -1.39; in assay [2] (setting [7]), -0.47. Moreover, the Potency result with 3D7 and in the assay with 7G8 was “inactive” in each case.

For `OCCN1CCN(CCCN2c3ccccc3Sc3ccc(C(F)(F)F)cc32)CC1`, the results for the Z-AUC in assay [1], in assay [1] (setting [4]) and in assay [1] (measured here: PEO4 Z-AUC) were 0.453 (inactive), 0.459 and 0.195, respectively. For the same molecule, the Potency was 7.08 µM (active) in assay [3] (parasite line A); 10 µM (active) in assay [3] (parasite line B); 7.08 µM (active) in the assay with 3D7; 3.16 µM (active) in the assay with 7G8; 12.6 µM (active) in the assay with AA1029; 10 µM (active) in the assay on AS120.

In the case of `CC(C)NCC(O)COc1ccc(CCOCC2CC2)cc1` (stereo not drawn), the Z-AUC in assay [1] is 1.3 (inactive); in assay [1] (setting [4]) it was 0.99; in assay [1] (measured here: PEO4 Z-AUC), 1.01. Further, the activity, negative = inhibition in assay [3] (setting [8]) is 13.9% (inactive); in assay [3] (setting [9]), -3.18% (inactive). The Potency entry in the assay with 3D7, in the assay on AA1029 and with AS120 was “inactive” in each case. In addition, in the assay on 7G8, the Potency is 11.2 µM (active).

As to `CN(C)c1nc(N(C)C)nc(N(C)C)n1`, the Z-AUC was 1.32 (inactive) in assay [1], 0.778 in assay [1] (setting [4]) and 0.807 in assay [1] (measured here: PEO4 Z-AUC). Further, the activity, negative = inhibition was 7.93% (inactive) in assay [3] (at 12.8 µM (top of the series), parasite line A) and -1.03% (inactive) in assay [3] (at 12.8 µM (top of the series), parasite line B). For the same molecule, the Potency entry in the assay on 3D7, in the assay on 7G8, in the assay on AA1029 and with AS120 was “inactive” throughout.

As to `CN(Cc1cnc2nc(N)nc(N)c2n1)c1ccc(C(=O)N[C@@H](CCC(=O)O)C(=O)O)cc1`, the figures for the Z-AUC in assay [1], in assay [1] (setting [4]) and in assay [1] (measured here: PEO4 Z-AUC) were 0.203 (inactive), 0.268 and 0.255, respectively. Also, the Potency in assay [3] (parasite line A) is 0.112 µM (active); in assay [3] (parasite line B), 0.141 µM (active); in the assay on 3D7, 0.141 µM (active); with 7G8, 0.126 µM (active); in the assay with AS120 it was 0.141 µM (active). The Potency entry in the assay with AA1029 was “inactive”.

In the case of `NCCc1cnc[nH]1`, the Z-AUC in assay [1] was 0.48 (inactive); in assay [1] (setting [4]), 0.383; in assay [1] (measured here: PEO4 Z-AUC), 0.867. Moreover, the z-score in assay [2] (setting [5]) was -0.102; in assay [2] (setting [6]) it was 0.743; in assay [2] (setting [7]), 0.389. Also, the activity, negative = inhibition was 7.72% (inactive) in assay [3] (setting [8]) and 10.7% (inactive) in assay [3] (setting [9]). For the same molecule, the Potency entry in the assay on 7G8, in the assay on AA1029 and with AS120 was “inactive” throughout.

For `NC(=O)NO`, the Z-AUC in assay [1] is 1.41 (inactive); in assay [1] (setting [4]) it was 1.02; in assay [1] (measured here: PEO4 Z-AUC) it was 0.874. Also, the figures for the activity, negative = inhibition in assay [3] (setting [8]) and in assay [3] (setting [9]) were 16% (inactive) and 12.9% (inactive), respectively. Besides, the Potency entry in the assay with 3D7, with 7G8, in the assay on AA1029 and with AS120 was “inactive” throughout.

In the case of `COc1ccc(CCN(C)CCCC(C#N)(c2ccc(OC)c(OC)c2)C(C)C)cc1OC` (stereo not drawn), the figures for the Z-AUC in assay [1], in assay [1] (setting [4]) and in assay [1] (measured here: PEO4 Z-AUC) were 0.76 (inactive), 0.721 and 1.08, respectively. Moreover, the z-score in assay [2] (setting [5]) is 0.794; in assay [2] (setting [6]), 0.393; in assay [2] (setting [7]), 0.327. The activity, negative = inhibition in assay [3] (setting [8]) is 7.01% (inactive); in assay [3] (setting [9]), 8.01% (inactive). The Potency entry in the assay on 3D7 and with AS120 was “inactive” each time.

As to `CC#C[C@]1(O)CC[C@H]2[C@@H]3CCC4=CC(=O)CCC4=C3[C@@H](c3ccc(N(C)C)cc3)C[C@@]21C`, the Z-AUC in assay [1] is 1.15 (inactive); in assay [1] (setting [4]), 0.225; in assay [1] (measured here: PEO4 Z-AUC) it was 0.142. Further, the Potency in assay [3] (parasite line A) was 8.91 µM (active); in assay [3] (parasite line B), 8.91 µM (active); in the assay on 3D7 it was 8.91 µM (active); in the assay with 7G8, 2.82 µM (active); in the assay with AA1029, 12.6 µM (active); in the assay with AS120 it was 7.08 µM (active).

(Values after PubChem BioAssay (NCATS).)
